This is an account of results in PubChem BioAssay AID1030 (National Center for Advancing Translational Sciences (NCATS), 2008).

Out of some 220,000 compounds screened, about 16,000 (7.3%) were called active. Inconclusive results (about 25%) are left out. Shown is part of a subset that was picked to be rich in actives. Where a call stands in place of a potency, no number is given. A number with no mark means an inactive call. Calls follow the shape of the dose curve; as a rule, active = well fitted inhibition curve with a large enough effect (not every such curve was filed as active); inconclusive = small, poorly fitted or top-dose-only effect, or another doubt; inactive = no such curve, though single readings can be large or run the other way.
Potency is read from the fitted curve at half-maximal effect.

The target of this experiment is Aldehyde dehydrogenase 1A1 (Homo sapiens) (UniProt P00352). Briefly: qHTS Assay for Inhibitors of Aldehyde Dehydrogenase 1 (ALDH1A1). The following applies: Purified ALDH1A1, NADH fluorescence, propionaldehyde substrate; series mostly up to 75.3 µM. A general note: In qHTS, concentration-response curves come from the screen itself.
Chain of Aldehyde dehydrogenase 1A1 (Homo sapiens) (P00352 whole entry, looked up): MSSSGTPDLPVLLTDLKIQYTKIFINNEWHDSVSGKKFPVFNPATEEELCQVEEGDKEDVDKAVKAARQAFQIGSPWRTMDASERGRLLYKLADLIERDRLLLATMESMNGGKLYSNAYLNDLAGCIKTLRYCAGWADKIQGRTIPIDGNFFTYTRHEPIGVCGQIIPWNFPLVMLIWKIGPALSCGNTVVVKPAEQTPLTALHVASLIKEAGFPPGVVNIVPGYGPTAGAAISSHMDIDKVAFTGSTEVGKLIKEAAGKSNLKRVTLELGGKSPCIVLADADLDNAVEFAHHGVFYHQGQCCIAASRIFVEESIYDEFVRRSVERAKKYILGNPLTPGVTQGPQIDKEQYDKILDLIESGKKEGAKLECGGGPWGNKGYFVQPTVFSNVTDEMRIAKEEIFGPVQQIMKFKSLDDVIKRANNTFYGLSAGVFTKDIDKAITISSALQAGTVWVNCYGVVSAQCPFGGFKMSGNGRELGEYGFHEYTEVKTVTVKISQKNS
In the case of `C=CCOc1nc2c(c(=O)n(C)c(=O)n2C)n1Cc1ccc(Cl)cc1Cl`, the Potency result is “inactive”.

In the case of `N/C(=N\OC(=O)CCc1ccccc1)c1cccnc1`, the Potency entry is “inactive”.

In the case of `O=C(O)C(c1ccccc1)C1(O)CCCCC1` (configuration not stated), the Potency result is “inactive”.

Take `O=C(O)CCCCOn1ccnc1`: the Potency entry was “inactive”.

Regarding `CCOC(=O)c1c(C)[nH]c(C2=NNC(=NC(C)COC)SC2)c1C` (configuration not stated), the Potency is 10 µM (active).

As to `Cc1cccc(N(CC(=O)N2CCOCC2)S(C)(=O)=O)c1`, the Potency result was “inactive”.

Consider `O=C(/C=C/c1cc2c(cc1Br)OCO2)NCc1ccc(Cl)cc1`, for which the Potency result was “inactive”.

For the molecule `CC(=O)Nc1ccc(S(=O)(=O)Nc2ccc(-c3ccc4nnc(C)n4n3)cc2)cc1`, the Potency result was “inactive”.

Take `CN(C)c1ccc(/C=C2\NC(=S)N(Cc3ccccc3)C2=O)cc1`: the Potency is 11.2 µM (active).

For the molecule `CC(=O)c1ccc2c(c1)OCCOCCOc1ccc(C(C)=O)cc1OCCOCCO2`, the Potency entry was “inactive”.

Turning to `C/C=C(\C)C(=O)NCCN1C2=NC[C@H](Cc3ccc(O)cc3)N2C[C@@H]1Cc1ccc(OC)cc1`, the Potency result is “inactive”.

As for `O=C(O)c1cccc(NC(=O)c2cc(-c3cccc(Cl)c3)nc3ccccc23)c1`, the Potency entry is “inactive”.

`CCCSc1nc2c(c(=O)n(C)c(=O)n2C)n1Cc1ccc(C)cc1`: the Potency is 25.1 µM (active).

Turning to `Cc1ccc2nc(CC(=O)c3ccc4ccccc4c3)c(=O)[nH]c2c1`, the activity, negative = inhibition was 12.1% [at 13.5 µM].

As for `NS(=O)(=O)c1ccc(N2C(=O)C3C4CC(C(Br)C4Br)C3C2=O)cc1` (configuration not stated), the Potency entry is “inactive”.

Take `Cc1nn(Cc2ccccc2)c2c1C(c1ccccc1)C(C#N)=C(N)O2` (configuration not stated): the Potency is 7.08 µM (active).

With `O=C(c1ccco1)N1CCC[C@@]2(CCN(Cc3nccs3)C2)C1`, the Potency is 25.1 µM (active).

As to `CC1CN/C(=C\C(=O)c2ccc(Br)cc2)C(=O)N1` (configuration not stated), the Potency entry was “inactive”.

For the molecule `COC(=O)C1=C(C)N(C)C(=O)NC1c1ccc([N+](=O)[O-])o1` (configuration not stated), the Potency is 25.1 µM (active).

Turning to `CCN1CC(CN(C)Cc2nc(-c3ccc(Cl)cc3)no2)CC1=O` (configuration not stated), the Potency entry is “inactive”.

For `Cc1cccc(NC(=O)c2ccc(OCC(=O)NCc3ccccc3)cc2)c1C`, the Potency result was “inactive”.

As for `CC[N+]1(CC)CC2=Cc3ccccc3CC2C1` (configuration not stated), the Potency entry is “inactive”.

As for `CCC(C)NC(=O)CCCc1ccccc1` (configuration not stated), the Potency entry was “inactive”.

Take `COC(=O)CCCC1=CC2=CC(=O)C(C)(OC(=O)c3cccs3)C(=O)C2=CN1CC1CC1` (configuration not stated): the activity, negative = inhibition was -4.48% [at 13.5 µM].

As for `CCNC(=O)CC1C(=O)N(c2ccc(F)cc2)C(=O)N1CCc1sccc1C` (configuration not stated), the Potency result was “inactive”.

Take `CC1(C)Cc2cccc(OCC(=O)N3CCN(c4ccc([N+](=O)[O-])cc4)CC3)c2O1`: the Potency was 10 µM (active).

As for `COC(=O)C(C(=O)OC)[C@@H](NC=O)c1ccccc1`, the Potency result was “inactive”.

Take `CC(C)(C)c1ccc(C(=O)CSc2ncn[nH]2)cc1`: the Potency is 20 µM (active).

Turning to `S=C(NN=C1CCN(Cc2ccccc2)CC1)NC1CCCCC1`, the Potency entry is “inactive”.

Turning to `CCCCN(CC(=O)NC(C)(C)C)C(=O)C(=O)Nc1ccc2c(c1)OCCO2`, the Potency result was “inactive”.

For the molecule `O=C(CN1C(=O)/C(=C/c2ccccc2F)Sc2ccccc21)NCc1cccnc1`, the Potency is 20 µM (active).

On to `c1nnc2c3c4c(sc3ncn12)CCC4`, for which the Potency entry was “inactive”.

`COc1ccc(NC(=O)CN2CCN(S(=O)(=O)c3ccc(F)cc3)CC2)cc1Cl`: the Potency result is “inactive”.

Turning to `CCCC(=O)Nc1cccc(NC(=S)NC(=O)C(C)Oc2ccc(Cl)cc2Cl)c1` (configuration not stated), the Potency is 10 µM (active).

As to `O=C(O)COc1c(Cl)cc(Cl)c2cccnc12`, the activity, negative = inhibition is -8.71% [at 13.5 µM].

In the case of `CCCNCc1cc(OCC)c(OCC(=O)Nc2ccccc2)cc1Br`, the Potency result was “inactive”.

As to `COc1ccc(C(=O)NNC(=O)c2cc(C)[nH]n2)cc1`, the Potency result was “inactive”.

Turning to `CC1(CCC(=O)OC2CCCCC2)OCCO1`, the activity, negative = inhibition was -6.23% [at 13.5 µM].

Consider `CNC(=O)COc1ccc(S(=O)(=O)Nc2ccccc2)cc1`, for which the Potency entry was “inactive”.

Turning to `N#CCc1ccc(OC(=O)c2cccnc2)cc1`, the Potency entry is “inactive”.

With `O=C(c1cccnc1)N(c1cc2sc(=O)oc2c2ccccc12)S(=O)(=O)c1ccccc1`, the Potency was 10 µM (active).

As for `COC(=O)c1ccc(-c2noc(CN(Cc3ccccn3)CC3CCCO3)n2)cc1` (configuration not stated), the Potency result was “inactive”.

Take `CCOC(=O)c1cc2c(=O)[nH]c(C(Cl)(Cl)Cl)nc2o1`: the Potency result is “inactive”.

In the case of `CCOc1ccc(N(CC(=O)NCCc2ccc(OC)cc2)S(C)(=O)=O)cc1`, the Potency result is “inactive”.

Consider `C/C(=N\Nc1nc(N2CCOCC2)nc(N2CCOCC2)n1)c1ccc([N+](=O)[O-])cc1`, for which the Potency entry was “inactive”.

In the case of `O=C(O)c1cc(Cl)c(Cl)cc1C(=O)Nc1cccc2ncccc12`, the Potency entry was “inactive”.

Take `O=C1NCC(=O)N(Cc2ccccc2)/C1=C/c1ccccc1`: the Potency result is “inactive”.

On to `CC(=O)Nc1ccc(NC(=O)C(C)n2c3ccccc3c3nc(=O)cc(C)n32)cc1` (configuration not stated), for which the Potency result was “inactive”.

In the case of `O=C(CSc1ccccc1)Nc1ccc(C(=O)Nc2cccc(O)c2)cc1`, the Potency result is “inactive”.

On to `CC(=O)N1CCN(S(=O)(=O)c2ccc(C)c([N+](=O)[O-])c2)C1C(C)C` (configuration not stated), for which the Potency entry is “inactive”.

On to `NC(=O)C1CCN(Cc2nc3c(Br)cc(Br)cc3c(=O)[nH]2)CC1`, for which the Potency entry was “inactive”.

Take `C#CCCOC(=O)N1C2=NC(C(=O)OC)=C(C(=O)OC)[C@@H]3N(C)c4ccc(OC)cc4[C@]23C[C@H]1C(=O)OC`: the activity, negative = inhibition was 4.88% [at 13.5 µM].

For the molecule `COC(=O)C1=C(NC(=O)C(C)(C)C)CCS1`, the Potency result was “inactive”.

With `Cc1cc(C)cc(OCC(=O)Nc2ccc(S(=O)(=O)Nc3ccccn3)cc2)c1`, the Potency result is “inactive”.

With `CCC(C)NCC(=O)Nc1ccc([N+](=O)[O-])cc1C(=O)Nc1ccccc1F` (configuration not stated), the Potency result is “inactive”.

As to `Cc1ccc(C(=O)c2c(NC(=O)c3ccccc3)sc(C)c2C)cc1`, the Potency is 25.1 µM (active).

Consider `O=C(NNc1cc(Cl)ccc1Cl)c1cccnc1Cl`, for which the Potency result was “inactive”.

On to `CCCCC/C=C\CC1OC1CCCCCCCC(=O)O` (configuration not stated), for which the Potency result is “inactive”.

Take `O=C(c1ccc(Cl)c([N+](=O)[O-])c1)N1CCN(c2ccccc2)CC1`: the Potency entry was “inactive”.

In the case of `COc1cc(C(F)(F)F)c(C(=O)N(C)c2ccc(Cl)cc2)cn1`, the Potency result was “inactive”.

As for `CC(CNC(=O)c1ccc(N)cc1)NC(=O)c1ccc(N)cc1` (configuration not stated), the Potency result was “inactive”.

As to `CC(Oc1cccc(NC(=O)c2cccs2)c1)C(=O)c1ccccc1` (configuration not stated), the Potency result was “inactive”.
